NS1 inh = blocks influenza NS1 protein function; Potency, µM (highest dose often 46.1 µM), inactives show top-dose activity, positive = more growth; actives 0.4% (n = 270,000); AID 2326; calls by dose curve; also: potency is read from the fitted curve at half-maximal effect; actives are rising curves; nearly all actives have a fitted effect of over 50% in size
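Recovery from NS1-induced slow growth read by OD600 in budding yeast switched to galactose assay medium (pH 6.0, -URA) at 1:100 dilution. Compound 23 nl per well; the matching strain lacking NS1 serves as control.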
Shiga inhibitor = blocks Shiga toxin action in Vero cells; Vero cells, Shiga toxin protein synthesis inhibition reporter; AID 2315; actives 9.2% (n = 290,000); inhibition, % at 38.7 µM; in the data active = inhibition mostly above about 28%, no sharp cut-off; inactive = mostly below about 43%; also: 0% is about no effect
AmpC detergent = blocks E. coli AmpC beta-lactamase in detergent assay. P00811. AmpC hydrolysis of nitrocefin, absorbance 480 nm, 0.01% Triton. Potency, µM (doses to about 114 µM), inactives show at the highest dose activity change, negative = inhibition, hits mostly inhibitors. actives 0.041% (n = 370,000). AID 485294;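 also: potency is read from the fitted curve at half-maximal effect; 0% = no-compound wells and -100% = no-enzyme wells; nearly all actives have a fitted effect of over 25% in size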
Target sequence (P00811 whole entry, looked up): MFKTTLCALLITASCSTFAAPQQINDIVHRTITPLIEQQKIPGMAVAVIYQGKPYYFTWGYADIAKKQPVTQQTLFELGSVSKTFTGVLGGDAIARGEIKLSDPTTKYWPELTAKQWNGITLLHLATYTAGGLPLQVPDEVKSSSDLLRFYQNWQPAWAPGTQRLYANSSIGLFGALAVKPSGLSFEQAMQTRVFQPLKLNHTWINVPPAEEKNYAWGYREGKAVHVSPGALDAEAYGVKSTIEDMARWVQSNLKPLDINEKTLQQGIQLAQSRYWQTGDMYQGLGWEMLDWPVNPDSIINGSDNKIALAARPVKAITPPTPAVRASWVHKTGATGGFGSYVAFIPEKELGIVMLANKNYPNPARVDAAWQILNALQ
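20 mM phosphate pH 7.0 + 0.01% (detergent screen) or 0.0001% Triton X-100; 5.3 nM AmpC reagent; cpd preinc 15 min RT; nitrocefin (800 uM stock) to start; A480 q20 s × 4 min; Activity was normalised to no-enzyme and no-compound control wells.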
AmpC no deterg = inhibitors of E. coli AmpC beta-lactamase without detergent. AmpC nitrocefin hydrolysis, absorbance 480 nm, 0.0001% Triton. actives 0.52% (n = 330,000). Potency, µM (series often up to 57.1 µM), without a hit: at the highest dose activity change, negative = inhibition, hits mostly inhibitors. P00811;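 also: potency is read from the fitted curve at half-maximal effect; plate controls were no compound for no effect and no enzyme for full effect; nearly all actives have a fitted effect of over 20% in size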
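20 mM phosphate pH 7.0 + 0.01% (detergent screen) or 0.0001% Triton X-100; 5.3 nM AmpC reagent; cpd preinc 15 min RT; nitrocefin (800 uM stock) to start; A480 q20 s × 4 min; Activity was normalised to no-enzyme and no-compound control wells.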
CHX counter = counter-screen hit for Shiga toxin inhibitors, cycloheximide | cell reporter, cycloheximide protein synthesis inhibition counterscreen | actives 12% (n = 300,000) | AID 2314 | max response, %; in the data active = max response mostly above about 13%, no sharp cut-off; inactive = mostly below about 14%; also: read at 38.3 µM for the half of the compounds with a filed dose; 0% is about no effect
The depositor's hits bear a star; ? = inconclusive; · = no result given. Only a selection was taken, and hits are over-represented in it overall. Unless noted, calls follow the shape of the dose curve; as a rule, active = well fitted curve in the direction sought with a large enough effect; inconclusive = small, poorly fitted or top-dose-only effect, or another doubt; inactive = no such curve, though single readings can be large; an effect the other way counts as inactive or inconclusive.

SMILES	NS1 inh	Shiga inhibitor	AmpC detergent	AmpC no deterg	CHX counter
COCCn1c(C(C)C)nc2oc3ccccc3c(=O)c2c1=O	-28%	-3	?	-7%	8
COCC(=O)Nc1ccc(N(C)C)cc1	5%	39	-5%	-6%	13
Cc1ccn2c(NC(=O)c3ccccc3)c(-c3cccs3)nc2c1	-2%	34	2%	-27%	12
Cc1ccc(C(=O)Nc2ccncc2)cc1[N+](=O)[O-]	-36%	-7	3%	-7%	-3
O=C(NC(=S)N(Cc1ccccc1)c1ccccn1)C1CC1	5%	4	-2%	-9%	13*
Cc1csc2ncc(C(=O)Nc3ccccc3F)c(=O)n12	-44%	31	?	0%	24*
C=CCNC(=S)N/N=C/c1cn(C)c2ccccc12	?	24	-7%	-27%	21*
Fc1ccc(Cc2cn3cc(-c4ccc(F)cc4)nc3s2)cc1	·	·	23%	·	·
Cc1cc(N2CCOCC2)nc2ccc(Cl)cc12	8%	62*	11%	-2%	41*
CC(C)C(=O)Nc1ccccc1C(=O)OCc1cc(=O)n2nc(C3CC3)sc2n1	·	·	13%	·	·
COc1ccc2nc(-c3ccco3)c(-c3ccco3)nc2c1	-4%	56	?	-20%	54*
Cc1cc(C)c2nc(N3CCCC(C(=O)NCCN4CCOCC4)C3)sc2c1 (stereo not drawn)	-14%	46*	-3%	20%	36*
C/C=C/c1ccc(OCC(=O)OCc2csc(Nc3ccc(C)cc3)n2)c(OC)c1	13%	91*	-11%	-45%	44*
N/C(=N\OC(=O)Cc1ccccc1[N+](=O)[O-])c1cccnc1	-12%	43	2%	-14%	11
O=C(Nc1cccc(C(F)(F)F)c1)c1cccc(C(=O)Nc2cccc(C(F)(F)F)c2)c1	·	·	17%	·	·
COc1ccc(OCc2cc(C(=O)N3CCCN(C(C)=O)CC3)no2)c(Cl)c1	-3%	43*	2%	66%	32*
O=C(CCC(=O)c1ccc(Cl)cc1)OCn1nnc2ccccc2c1=O	·	·	·	-13%	·
CCc1nn(-c2ccccc2)c2nc(-c3cccc(OC)c3)c3cc(OC)c(OC)cc3c12	·	·	3%	·	·
Cc1ccc(CNCc2ccc3c(c2)n(C)c(=O)n3C)cc1	·	·	23%	·	·
N#CC(C#N)=Cc1ccc([N+](=O)[O-])c(O)c1	0%	·	·	·	·
O=C(O)Cc1ccc(NC(=O)Nc2ccc3c(c2)OCO3)cc1	4%	47*	?	-10%	35*
O=C(c1ccccc1)n1nc(-c2ccco2)nc1NCc1cccs1	·	·	11%	·	·
Cc1onc(-c2c(F)cccc2Cl)c1C(=O)N1CCCC1	·	·	-7%	-25%	·
COc1cccc(NC(=O)CN(C)C(=O)CCCc2nc3ccccc3s2)c1	·	·	-18%	34%	·
COc1ccc2cc(C3OCCO3)c(Cl)nc2c1	-5%	128*	4%	0%	60*
SMILES	NS1 inh	Shiga inhibitor	AmpC detergent	AmpC no deterg	CHX counter
COc1cc(SC)ccc1C(=O)N1CCn2c3c(c4cc(C)ccc42)CCCC31 (stereo not drawn)	·	·	-2%	·	·
Cc1ccc(-n2nnc(-c3ccnc4ccccc34)n2)cc1	-4%	59*	8%	-2%	29*
O=C(NC1CC1)c1ccc(COc2ccc(F)cc2)o1	-13%	25	2%	-10%	14
N[C@@H](Cc1cccc([N+](=O)[O-])c1)C(=O)O	5%	·	·	·	·
CC1CCN(C(=O)C(Cc2ccccc2)n2cccc2)CC1 (stereo not drawn)	-7%	12	?	10µM*	-4
CC(C)CC(=O)NC(=S)Nc1cccc(NC(=O)c2ccccc2Cl)c1	2%	2	-1%	-39%	0
CC(C)(C)c1ccc(-c2noc(CCC(=O)NCc3ccco3)n2)cc1	·	73	2%	19%	34*
O=C1CC(/C=C/c2ccncc2)=Nc2ccccc2N1	-3%	33	4%	-11%	30*
COCCCNc1oc(-c2ccccc2F)nc1C#N	-13%	34	-13%	-24%	24*

Screens: PubChem BioAssay, National Center for Advancing Translational Sciences (NCATS)
